Screening results deposited in PubChem by Broad Institute.
NOMO-1 viab – STK33 inhibitor candidate reducing NOMO-1 cell viability. inhibition, % (concentration not given with the values). 37,000 compounds, 7.5% hits. NOMO-1 AML viability, CellTiter-Glo luminescence, 72 h; in the data active means inhibition above about 80%; inconclusive means no clear call, values can overlap the other calls
Shh pathway inh – blocks Sonic Hedgehog signaling. 22,000 compounds, 2.1% hits. Shh-LIGHT2 Gli-luciferase reporter, 30 h. inhibition, % (no concentration beside the values);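 active means mean inhibition across valid replicates above about 65%, limit read from the data; inconclusive means mean under the limit, yet half or more replicates past it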;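 further: pathway switched on by Shh-conditioned medium diluted 1 in 25 in low serum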
PD-1 reversal – activators reversing PD-1 mediated T-cell inhibition. AID 2316. activation, % (concentration not given with the values). 29,000 tested, under 10 active. primary human CD4 T cells, PD-L1 beads, CellTiter-Glo 96 h; call rule not given here
Hits are given with their value; i = inactive; ? = inconclusive; nt = no result shown; ! = repeats disagree. Rows were chosen to be rich in hits. Some 7.7% of all compounds tested hit in one or more screens of this group.

SMILES	NOMO-1 viab	Shh pathway inh	PD-1 reversal
CN(C)CC(O)Cn1c2ccc(Br)cc2c2cc(Br)ccc21 (configuration not stated)	113.7	?	nt
CC(=O)Nc1ccc(Br)cc1-c1nc2ccccc2nc1OCc1cccc(Cl)c1	i	nt	i
O=C(NC(=S)N(Cc1cccnc1)Cc1ccccc1Cl)c1ccccc1	i	i	i
Cn1c(SCC(=O)Nc2cccc3ccccc23)nnc1-c1ccc(F)cc1	i	nt	i
COc1ccc(I)cc1C(Nc1cc(C)ccn1)c1ccc2cccnc2c1O (configuration not stated)	111.3	nt	i
CCCCN1C(=O)/C(=C2/Sc3ccc(OC)cc3N2C)SC1=S	i	i	i
COc1ccc(OC(C)C(=O)Nc2cc(OC)cc(OC)c2)cc1 (configuration not stated)	i	nt	i
COc1ccc(/C=C2\CC/C(=C\c3ccc(C)cc3)C2=O)cc1	i	nt	i
C=C1CC[C@@H](O)[C@]2(C)C[C@H]3OC(=O)C(=C)[C@H]3CC12 (some centres not stated)	104	i	i
COc1c(O[C@@H]2O[C@H](CO)[C@@H](O)[C@H](O)[C@H]2O)cc2c(c1OC)-c1ccc(SC)c(=O)cc1C(NC(C)=O)CC2 (some centres not stated)	i	i	i
COc1ccc(OC)c(NC(=O)Cn2cnc3sc(C)c(-c4ccc(Cl)cc4)c3c2=O)c1	i	nt	nt
C[C@H]1CN([C@@H](C)CO)C(=O)c2cc(NC(=O)Nc3cccc4ccccc34)ccc2O[C@H]1CN(C)CC1CCCCC1	i	nt	i
O=C(Nc1ccc(I)cc1C(=O)NCCN1CCOCC1)c1ccco1	i	nt	nt
CCC(c1nc2ccccc2c(=O)n1-c1ccccn1)N1C(=O)c2ccccc2C1=O (configuration not stated)	i	nt	i
NNC(=O)Cn1nnc(N2CCCC2)n1	i	nt	i
C[C@@H]1CN([C@@H](C)CO)C(=O)Cc2cc(NC(=O)Cc3cn(C)c4ccccc34)ccc2O[C@@H]1CN(C)Cc1ccc(Cl)c(Cl)c1	107	i	i
CC(NS(=O)(=O)c1ccc(Cl)cc1)C(=O)Nc1cccc(Br)c1 (configuration not stated)	i	nt	i
C/C=C1\C(O[C@@H]2O[C@H](CO)[C@@H](O)[C@H](O)[C@H]2O)OC=C(C(=O)OC)C1CC(=O)OC[C@@H]1[C@H](C)[C@@H](OC(=O)CC2C(C(=O)OC)=COC(O[C@@H]3O[C@H](CO)[C@@H](O)[C@H](O)[C@H]3O)/C2=C\C)C[C@H]1C(CO)CO (some centres not stated)	nt	i	nt
COc1cc(C2c3c(cc(OC)c(O)c3O)CC(CO)C2CO[C@@H]2O[C@H](C(=O)O)[C@@H](O)[C@H](O)[C@H]2O)cc(OC)c1O (some centres not stated)	i	i	i
COc1ccc(CN(C)C[C@@H]2Oc3c(NC(=O)Nc4ccc5c(c4)OCO5)cccc3C(=O)N([C@@H](C)CO)C[C@H]2C)cc1	87	i	nt
C[C@H](CO)N1C[C@H](C)[C@H](CN(C)CC2CC2)Oc2c(NC(=O)CCCCCC(=O)Nc3ccccc3N)cccc2C1=O	i	nt	i
CCOC(=O)c1cnc2c(c(C)nn2C)c1Sc1nnc(SC)s1	125	84	i
CCn1c(SCC(=O)Nc2ccc(Cl)cc2Cl)nnc1-c1ccccc1	i	nt	nt
COC(=O)c1cccc(NC(=O)CN(c2ccc(F)c(Cl)c2)S(C)(=O)=O)c1C	106	nt	i
O=S(=O)(CCSc1ccccc1)c1ccccc1	i	i	i
SMILES	NOMO-1 viab	Shh pathway inh	PD-1 reversal
CCCCN1C(=O)/C(=C2\SC(=Nc3ccc(Cl)cc3)N(C)C2=O)c2ccccc21	i	i	i
CCc1ccc(C(Nc2ccccn2)c2cc(Cl)c3cccnc3c2O)cc1 (configuration not stated)	123	nt	i
Cc1ccc(Cn2nc(C)cc2C(=O)Sc2ccccc2)cc1	92.5	i	i
CC(C)(C)NC(=O)[C@H]1C[C@H]2CCCC[C@H]2CN1C(=O)C12CC3CC(CC(C3)C1)C2	i	i	i
CCc1ccc(OCCCn2cc(/C=C3/C(=N)N4C=CSC4=NC3=O)c3ccccc32)cc1	i	i	i
COC(=O)c1cccc(NC(=O)CN(c2ccc(F)cc2)S(C)(=O)=O)c1C	109	nt	nt
CSc1ccc(S(=O)(=O)NCc2ccccn2)cc1	i	nt	i
C[C@@H]1CN([C@@H](C)CO)C(=O)c2cc(N(C)C)ccc2O[C@@H]1CN(C)Cc1ccc(Oc2ccccc2)cc1	90	i	i
